# Compounds with a hit are over-represented: about 3.5% of the library has one in this group of screens.
# mHTT CaM bind: inhibitors of human mutant huntingtin-calmodulin interaction. P42858. AlphaScreen His-mHTT/GST-CaM binding, luminescence. inhibition, % at 15 µM. hit rate 3.6% among 190,000. AID 1671202;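 further: 0% = both proteins with DMSO and 100% = one protein alone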
# Pf apPOL inh: Pf-apPOL DNA polymerase inhibition | AID 1794808 | Recombinant Pf-apPOL, molecular beacon fluorescence, 1.5 h | hit rate 0.25% among 210,000 | inhibition, % at 10 µM
# An asterisk follows results filed as active; nt = no result shown; ! = not confirmed by another sample. No stated cut-off is given here; in the data, active means inhibition above about 50%; inactive means the rest.
SMILES,mHTT CaM bind,Pf apPOL inh
Cn1ncc(C(=O)O)c1C(F)(F)F,nt,7
CCN(CC)CCNC(=O)CN1C(=O)/C(=C/c2ccccc2F)Sc2ccccc21,10,2
O=C1OCCN1C(=O)[C@H]1[C@H](c2ccccc2)C(c2ccccc2)=NN1c1ccccc1,-54,2
Cc1ccc2ccc(C(Nc3ccccn3)c3cccnc3)c(O)c2n1 (centres undefined),73*,-6
COc1ccc(C(NC(C)=O)c2cc([N+](=O)[O-])c3cccnc3c2O)cc1 (centres undefined),100*,-7
Cc1ccccc1NC(NC(=O)c1cccs1)C(=O)c1ccccc1 (centres undefined),21,2
O=C(CCNS(=O)(=O)c1ccc(Br)s1)Nc1ccc(F)c(F)c1,3,-3
COc1cc(OC)c(C=Nc2ccc(O)cc2)cc1Br,64*,3
CCOc1ccccc1NC(=O)N1CCCC1c1cc(C)no1 (centres undefined),-1,-2
COc1ccc(OC)c(NC(=O)c2c(NC(=O)CNCc3ccccc3)sc3c2CCC3)c1,-3,-1
Cc1cccn2c(=O)c3cc(C(=O)NCc4ccccc4)c(=N)n(CCc4ccccc4)c3nc12,0,9
COc1cc(/C=C/c2nc(-c3ccccc3O)n(-c3ccccc3)n2)ccc1O,88*,-8
O=C(NCc1cccnc1-c1ccccc1)c1cccs1,-11,-12
O=C(c1ccco1)N1CCN(C2=NN=C(c3cccs3)CS2)CC1,96*,50*
Cc1ccc2c(c1)c1cccc3c1n2CCN3CCC(N)=O,69*,-4
COc1ccc2[nH]cc(CCN3CC(C(=O)Nc4cccc(C)c4C)CC3=O)c2c1 (centres undefined),15,2
O=C(/C=C/c1ccc(-c2ccccc2)o1)c1ccco1,48,-1
COC(OC)C12c3ccccc3C(c3ccccc31)C1C(=O)N(c3ccc(C)c(C)c3)C(=O)C12 (centres undefined),3,1
Cc1ccc(Cl)cc1NC(=O)CC(NCc1ccccn1)C(=O)O (centres undefined),100*,-8
COc1cc(NC(=O)N2c3ccccc3Sc3ccccc32)cc(OC)c1,1,-8
Cc1ccc(S(=O)(=O)N2CCC(=O)N([C@H](COCc3cccc(C)c3)Cc3ccccc3)CC2)cc1,13,-2
CCOC(=O)CCCNC(=O)O[C@@H]1C[C@H]2C[C@@H]1[C@H]1CCCCN1C2,85*,-3
O=[N+]([O-])c1ccc(C2Nc3c(O)ccc(Br)c3C3C=CCC32)cc1 (centres undefined),100*,-10
O=C(CN(c1cc(C(F)(F)F)ccc1Cl)S(=O)(=O)c1ccccc1)Nc1ccccc1,99*,-5
COCC(=O)Nc1ccc(-c2nc3ncccc3o2)cc1C,0,-6
SMILES,mHTT CaM bind,Pf apPOL inh
Cc1ccc(S(=O)(=O)N(C)CC(=O)Nc2ccc(F)c(Cl)c2)cc1,0,-5
O=C(NCC1CCN(C(=O)c2c(Cl)cccc2Cl)CC1)c1c(Cl)cccc1Cl,2,-1
CC(C)n1cc2cc(C(=O)NCCCN3CCCCC3)sc2c1,15,-6
CCN(Cc1ccccc1)C(=O)c1noc2c1CC(C)CC2 (centres undefined),-24,-2
COc1ccc(NC(=O)C2CCc3sc(C(=O)N(C)C)cc3C2)c(OC)c1 (centres undefined),11,-3
COc1cccc(CC(=O)N2CCc3c(c(C(=O)NCc4cccc(C)c4)nn3C)C2)c1,54*,-4
Cc1ccccc1N1CCN(C(=O)c2sc(Nc3ccc(F)cn3)nc2C)CC1,100*,-4
O=C1CSC(=CC(=O)c2cccs2)N1,nt,1
COc1ccc(C2CC(c3ccc(C)cc3C)=NN2C(=O)CN2CCOCC2)cc1 (centres undefined),63*,-6
O=C(Oc1ccc2c(c1)OC(=Cc1cccnc1)C2=O)c1ccncc1,24,6
COc1ccccc1-n1c(=O)c2cc3c(=O)n(-c4ccccc4OC)c(=O)c3cc2c1=O,0,3
Cc1ccc(N=Cc2nc(-c3ccc(Cl)cc3)oc2O)c(Br)c1,-2,17
Cc1c(C(=O)N(C)Cc2ccccc2)oc2ccc(S(=O)(=O)N3CCOCC3)cc12,-5,-4
Cc1[nH]c2ccc(Cl)cc2c(=O)c1CN1CCCC1,0,0
CC(Oc1ccccc1)C(=O)NCCc1ccc(S(N)(=O)=O)cc1 (centres undefined),25,86*
CC(=O)c1ccc(NC(=O)c2cccc(OC(C)C)c2)cc1,-1,-6
COc1ccc(CNC(=O)CCC(=O)N2CC3CCCN3c3ccccc32)c(OC)c1 (centres undefined),36,-4
O=C(Nc1nc2c(s1)CCCC2)c1ccc(-n2cccn2)nn1,3,0
COc1ccccc1C1CC(c2ccc(Cl)c(Cl)c2)Nc2nc(N)nn21 (centres undefined),99*,-1
